In PubChem BioAssay AID720560 (Broad Institute, 2013) one finds outcome data, which are given here for ten compounds.

Measured potencies and affinities stand elsewhere. Results filed as inconclusive are left out. Activity calls are given as the source filed them.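 The calls were made as follows: active = signal drop whose fitted half-maximal concentration is at most twice the top valid dose; inconclusive = flat moderate drop between 30 and 70 percent, or an unreliable fit; inactive = the rest.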

The experiment is described as follows: inhibitors of HRE-driven luciferase expression, dose response, ARNT-TACC3 inhibitor project, HeLa cells, luminescence, dry powder samples, 2158-08 (AID 720560). Particulars: HeLa 3xHRE-luciferase reporter; series mostly up to 60 µM. A general note: Reporter assays use an easily measured gene product as a stand-in for the process of interest.
With `O=C(CSc1ccc(-c2ccccn2)nn1)NC1CCCCC1`, the compound was called inactive.

With `O=C(Nc1nnc(C2=COCCO2)o1)c1ccc(S(=O)(=O)N2CCCCC2)cc1`, the outcome was inactive.

Take `Cc1nnc(NC(=O)c2ccc(S(=O)(=O)N3CCCCC3)cc2)o1`: the result was inactive. Turning to `Cc1ccc(C(=O)Nc2nc(-c3ccccn3)cs2)cc1S(=O)(=O)N1CCOCC1`, the compound was called inactive. For `CC1CCN(S(=O)(=O)c2ccc(C(=O)Nc3nnc(-c4ccccn4)o3)cc2)CC1`, the compound was called inactive.

Regarding `O=C(CSc1ccc(-c2ccccn2)nn1)Nc1ccccc1`, the compound was called inactive. Regarding `CC1CCN(S(=O)(=O)c2ccc(C(=O)Nc3nnc(-c4ccno4)o3)cc2)CC1`, the result was inactive. Turning to `C=CC1=C(C(=O)O)N2C(=O)[C@@H](NC(=O)/C(=N\O)c3csc(N)n3)[C@H]2SC1` (stereo in doubt), the compound was classed as inactive.

Regarding `Cc1c(C(=O)N(C)C)sc2nc(-c3ccccn3)[nH]c(=O)c12`, the outcome was inactive.

Regarding `O=C(CSc1ccc(-c2ccccn2)nn1)N1CCCC1`, the result was inactive.
